Laboratory results reported in the supplement of paper PMC6555819.

Legend:
Experiment in all cases: PBM binding z-score (relative to random genomic background probes); higher = stronger binding; sequences stand for … in GC…GCGATTGACAGCGTAGAATGAAGG
[1] = system: FXR:RXRa (NR concentration 270 nM, RXRa partner concentration 90 nM)
In short: (§1)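 Custom Agilent 4×180K protein-binding microarrays carried double-stranded probes, each with a 34-nt variable region. These regions held direct-repeat seeds, single-nucleotide variants, half-site ablations and random human genomic background sequences. Ligand-free nuclear receptor dimers were incubated on the arrays for 1 h, antibodies against each partner (one per run) detected binding, and scanned fluorescence was regression-normalized. Binding z-scores take the random background probes as reference.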

[2] = system: LXRa:RXRa (NR concentration 270 nM, RXRa partner concentration 90 nM)
In short: as §1

[3] = system: LXRa homodimer (NR concentration 270 nM)
In short: as §1

[4] = system: LXRb:RXRa (NR concentration 270 nM, RXRa partner concentration 90 nM)
In short: as §1

[5] = system: LXRb homodimer (NR concentration 270 nM)
In short: as §1

[6] = system: PPARa:RXRa (NR concentration 270 nM, RXRa partner concentration 90 nM)
In short: as §1

[7] = system: PPARg:RXRa (NR concentration 180 nM, RXRa partner concentration 90 nM)
In short: as §1

[8] = system: PPARg:RXRa 270nM:90nM, anti-RXR (NR concentration 270 nM, RXRa partner concentration 90 nM)
In short: as §1

[9] = system: PPARg:RXRa 30nM:10nM, anti-RXR (NR concentration 30 nM, RXRa partner concentration 10 nM)
In short: as §1

[10] = system: PPARg:RXRa 90nM:30nM, anti-RXR (NR concentration 90 nM, RXRa partner concentration 30 nM)
In short: as §1

| Sequence | PBM binding z-score [1] | PBM binding z-score [2] | PBM binding z-score [3] | PBM binding z-score [4] | PBM binding z-score [5] | PBM binding z-score [6] | PBM binding z-score [7] | PBM binding z-score [8] | PBM binding z-score [9] | PBM binding z-score [10] |
| --- | --- | --- | --- | --- | --- | --- | --- | --- | --- | --- |
| TCTTGTAGTTCAGCAGGTTAAGAAAGCTGGCCAA | 0.786 | 1.15 | 0.28 | 0.805 | 0.146 | 1.5 | -0.802 | 1.61 | 2.42 | 1.86 |
| ATAAGTAGGTTAAGGGTCATTCAGGTTGGTTCGC | 4.91 | 4.67 | 3.52 | 4.65 | 2.15 | 6.55 | 12 | 9.92 | 10.7 | 11.2 |
| CCTACTGGGCCATTCAGAGGTCCTTGATCATATG | -0.359 | -0.572 | -0.215 | -0.597 | -0.529 | 0.27 | 0.118 | 0.194 | -0.728 | -0.16 |
| ATCTCTAGATAAAGATAGTTCAGTGAATGCAAAT | -0.281 | 0.122 | 0.343 | 0.191 | 0.206 | -0.0361 | 0.872 | 0.0626 | 0.338 | 0.179 |
| TCTTGTATATCAAAGGTTAAGAAAGCCGAAGCCT | 1.57 | 2.66 | 1.24 | 2.13 | 0.723 | 3.79 | 6 | 6.59 | 6.78 | 7.96 |
| CGAACTAGGTCAAGGACAGTCAATCTCCGCACGC | 3.39 | 2.64 | 0.323 | 1.57 | -0.248 | 4.76 | 7.58 | 6.42 | 3.9 | 5.59 |
| TCTGCTAGGTCACTTGGTCAGCTAACGAGCTGCC | 2.56 | 2.03 | -0.292 | 1.38 | 0.874 | 2.97 | 2.53 | 3.31 | 1.62 | 2.28 |
| TTACCAAGGTGAAATGTCGTTGATGCACGCCTTG | 0.891 | 0.622 | -0.432 | 0.388 | -0.436 | 2.35 | 2.41 | 3.4 | 1.94 | 3.36 |
| CGTCCAAGGTCATAGGAGGTCAGTAAAGACAGAT | 7.75 | 7.7 | 5.05 | 6.36 | 1.18 | 5.96 | 5.82 | 6.05 | 2.41 | 4.8 |
| TGTCAAAGTTCAAAGTTAACGTAAGTATCCACAC | 6.94 | 6.38 | 5.46 | 4.6 | 2.99 | 5.59 | 8.27 | 7.38 | 5.04 | 7.29 |
| ACTTACGGGTCAACGAGGTTTTAGCACGCGTATA | 6.78 | 4.29 | 0.188 | 3.9 | 0.561 | 5.92 | 5.23 | 4.84 | 1.94 | 3.95 |
| GCGACTGGGGCAAAGCAGGTTACCATGAGGTTGG | 0.529 | 0.0146 | -0.506 | 0.0618 | -0.859 | 1.1 | 1.18 | 1.05 | -0.313 | 0.335 |
| GCTCGGAGGACAAGGTCAGAGTTTTGTCCGTAGA | 1.98 | 1.71 | -0.00501 | 1.56 | -0.35 | 2.42 | 0.985 | 1.89 | -0.291 | 0.859 |
| TCTGGTAGATCAAGCAGGTTAAGAAAGCCTGAGT | -0.292 | -0.109 | -0.642 | 0.00998 | -1.25 | 0.171 | -0.556 | 0.81 | 2.17 | 1.5 |
| GCTATTAGTTGAAAGGGAAACCGAATGATTCTCG | -0.0917 | -0.171 | 0.0809 | -0.236 | -0.289 | 0.000801 | 0.567 | 1.6 | 0.38 | 1.25 |
| TAGCCTGGGTCATGCGGGCCAGTATAGTGTCGGC | 3.19 | 1.79 | -0.665 | 1.03 | -0.444 | 3.4 | 2.12 | 2.48 | 0.16 | 1.54 |
| ATAAGTAGGTTATCGGGTCATTCAGTTTGCGCAT | 3.42 | 3.08 | 1.77 | 3.11 | 1.39 | 5.07 | 7.54 | 6.6 | 3.83 | 6.09 |
| AGTCAAAGTTCAATAGGTAACGTAAGATTCAGCT | 5.27 | 5.09 | 3.45 | 3.08 | 1.59 | 4.37 | 5.82 | 5.74 | 2.88 | 4.97 |
| ATATGTAGGTTAAGGGTCGTTCAGGTTGGTTCGC | 2.74 | 2.85 | 1.23 | 2.85 | 0.845 | 6.01 | 10.9 | 9.42 | 10.4 | 11 |
| CAGACTAGGTCAAGGTCAAAGTCGGTTTGTGCCA | 6.13 | 5.42 | 3.5 | 4.36 | 0.864 | 5.62 | 7.72 | 7.03 | 5.17 | 6.78 |
| CGTCAAAGTTCAACTAAGGTAACGTAGAGCACGC | 7.03 | 5.95 | 4.18 | 4.04 | 1.71 | 5.1 | 5.31 | 5.6 | 2.54 | 4.47 |
| TCTAGTTGGTCACGGAGGTCACACAGGACGGGTA | 3.66 | 3.54 | 2.46 | 3.05 | 0.75 | 3.83 | 3.74 | 3.76 | 3.51 | 3.91 |

| Sequence | PBM binding z-score [1] | PBM binding z-score [2] | PBM binding z-score [3] | PBM binding z-score [4] | PBM binding z-score [5] | PBM binding z-score [6] | PBM binding z-score [7] | PBM binding z-score [8] | PBM binding z-score [9] | PBM binding z-score [10] |
| --- | --- | --- | --- | --- | --- | --- | --- | --- | --- | --- |
| CCGACTGTGGCAAAGGTTACCATACTCAGTACGA | 0.857 | 1.38 | 0.228 | 1.73 | -0.558 | 4.03 | 8.41 | 7.91 | 6.78 | 8.43 |
| GCGACTGGGGCAAAGCAGGTTCCCATAAGGTTGG | -0.34 | -0.649 | -0.593 | -0.596 | -1.21 | 0.522 | 0.609 | 0.847 | -0.583 | 0.203 |
| AGTCAAAGTTCACTTGGTAACGTAAGATTCAGCT | 4.85 | 5.05 | 3.34 | 3.4 | 1.63 | 3.85 | 5.08 | 5.79 | 2.52 | 4.52 |
| CCTACTGGCCCAAAGGTCATTGATTCCAATGCTC | 4.8 | 5.12 | 4.37 | 4.8 | 1.23 | 5.27 | 7.37 | 7.17 | 5.9 | 7.85 |
| GGAAGGAGGGCAAGTTGATAGCAGAGTTTGATGG | 1.04 | 0.798 | 0.562 | 1.5 | 1.47 | 1.92 | 1.2 | 1.53 | 0.406 | 0.957 |
| CCTACTAGGCCAAAGGTCATTGATTCCAATGCTC | 5.07 | 5.49 | 4.69 | 5.36 | 1.48 | 6.66 | 12.3 | 10.5 | 11.4 | 11.8 |
| CCTACTGGGCCAAGGTCATTGAACAGTCAAAGCA | 3.08 | 3.2 | 0.814 | 3 | -0.34 | 4.19 | 4.25 | 4.55 | 1.68 | 3.73 |
| CGAACTAGATCAAGGACAGTGAATCTCCGCACGC | -0.0387 | -0.559 | -0.0881 | -0.756 | -0.00382 | -0.388 | 0.599 | -0.0723 | -0.423 | -0.36 |
| CCTGCTAGGCCAATGGTCAGCTAAAGCAGCTCGC | -0.614 | -0.503 | -0.698 | -0.914 | -0.839 | -0.216 | 0.706 | 2.33 | 0.142 | 1.6 |
| TCGTATAGGTAAACAGGTGAAAGTCCGTAAGTTA | 1.19 | 0.963 | 0.191 | 0.852 | 0.0957 | 1.95 | 1.46 | 2.64 | 2.92 | 2.76 |
| AGAATGAGGTTATTAAGATCAGTGAATTGCGGTC | 1.66 | 1.74 | 0.236 | 1.27 | 0.0793 | 2.7 | 1.43 | 1.81 | 0.385 | 0.958 |
| GGAACGAGGGCATTCGACTTGATAGCATGGCGAT | 0.596 | 0.173 | -0.634 | -0.0929 | -0.467 | 1.41 | 1.14 | 0.717 | -0.0237 | 0.28 |
| CCAACTAGGTCAAGGTCAAAGTCGGTTTGTGCCA | 6.64 | 5.56 | 4.61 | 4.73 | 1.43 | 6.14 | 9.18 | 7.58 | 5.13 | 7.56 |
| TCTCGGAGGACACGAAGGTCAGAGTTTTCCAGAG | 1.18 | 0.932 | 0.497 | 1.22 | -0.785 | 1.81 | 0.436 | 1.67 | 2.25 | 1.87 |
| AGAACGAGGGCACGCTGAGTTGACAGCAGAGTAG | 0.953 | 0.796 | -0.526 | 0.312 | -1.2 | 2.46 | 2.25 | 1.73 | 0.191 | 0.731 |
| CCAGACAGGTGAAAGGTAACTGAGTCTGGTACGC | 0.744 | 0.866 | -0.565 | 0.528 | -0.541 | 3.52 | 6.16 | 6.38 | 4.81 | 5.99 |
| GTACGAAGGTGAATAGGTCGTTGATGAGTAGGCG | 0.531 | 0.661 | -0.364 | 0.505 | -0.557 | 2.15 | 1.38 | 1.87 | 0.421 | 1.22 |
| CGTCAAAGTTCAACTAAGGTAACGGAAAGCACGC | 6.73 | 6.18 | 3.33 | 4.2 | 2.03 | 5.27 | 4.86 | 5.75 | 1.99 | 4.58 |
| TGAATGAGGTTATAAGATCAGGGCACGTTGCAAA | 1.49 | 1.49 | 0.117 | 1.32 | 0.0684 | 2.9 | 1.62 | 1.95 | 0.914 | 1.63 |
| ACTCGGAGGACCAAGGTCAGAGCTACGCCAGTGA | 1.21 | 0.987 | -0.312 | 0.779 | -0.603 | 1.79 | 0.947 | 1.31 | 0.277 | 0.773 |
| ATCGAAAGGTCGAGGTGGGTATAGAGAAAGGGAA | 4.46 | 3.55 | 0.722 | 3.12 | 0.942 | 4.74 | 2.59 | 3.11 | 1.17 | 1.97 |
| CCTAGCAGGCAAGGGTCACTCAAGCATTTCGCTT | 2.9 | 2.67 | -0.242 | 2.45 | -0.627 | 3.8 | 1.77 | 3.27 | 0.737 | 2.48 |
